Source: PubChem (National Center for Advancing Translational Sciences (NCATS))
A selection: hits, their analogues and other compounds. The true share with any hit is near 1.3%.
KCNH2 WT inh = inhibitors of human wildtype KCNH2 potassium channel. U2OS, BacMam KCNH2, thallium flux FluxOr; active compounds read low. activity change, % at 1.84 µM. Q12809. hit rate 0.37% among 340,000;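 active means maximum activity change below -70%; inconclusive means maximum activity change between -70% and -50%; inactive means maximum activity change above -50%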; further: on the % scale 0 is the no-effect control and ±100 the full control effect
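U2OS cells were transduced with wild-type KCNH2 virus (2.03 x 10^8 / mL) for 4 h at room temperature, then cultured overnight at 37 C. Thallium flux was read with FluxOr dye. Rate constants were normalized to DMSO controls.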
TRPML1 inh = human mucolipin-1 channel inhibition; TRPML1-inducible cells, Ca2+ dye fluorescence, FDSS; active compounds read low; inhibition of EC80 agonist-evoked calcium signal; AID 624415; hit rate 0.02% among 390,000; activity change, negative = inhibition, % (test concentration not listed); in the data active means activity change below about -50%; inconclusive means between about -30% and that limit;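 further: stimulus is agonist 54-4 at its EC80 concentration; on the % scale 0 is the no-effect control and ±100 the full control effect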
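TRPML1-DL cells, Tet-induced overnight (~16 h, 37 °C) at 1,500 cells/well, were loaded with Ca8 no-wash dye plus quencher for 45-90 min at room temperature. Compounds were pinned during FDSS kinetic reading; agonist 54-4 at EC80 (4 uM final) then added.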
TRPV1 PAM = potentiators of human vanilloid receptor 1 (TRPV1); hit rate 0.02% among 320,000; potentiation, % at 8.33 µM; Q8NER1; AID 540277; TRPV1-expressing cells, Fluo-8 calcium influx, capsaicin EC20 potentiation; in the data active means potentiation above about 80%; inconclusive means between about 30% and that limit; further: 0% is about no effect
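Cells expressing TRPV1 were dye-loaded with Fluo-8 and read kinetically: 10 s baseline, 3 min after compound (agonist portion), then 2 min after EC20 capsaicin (allosteric enhancer portion). Calcium-bound dye fluorescence at 480/520 nm.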
TRPV1 agonist = human TRPV1 agonism | TRPV1-expressing cells, Fluo-8 calcium influx, agonist mode | Q8NER1 | activation, % at 8.33 µM | hit rate 0.19% among 320,000; in the data active means activation above about 80%; inconclusive means between about 30% and that limit; further: 0% is about no effect
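Fluo-8 calcium influx in TRPV1-expressing cells, kinetic read (ex 480/em 520 nm). Compound added and read 3 min for agonist activity, followed by capsaicin at EC20 final and 2 min further read for enhancement.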
KCNH2 3.1 inh = KCNH2 3.1 (human) potassium channel inhibition. U2OS KCNH2 3.1, thallium flux FluxOr; active compounds read low. activity change, % (tested at about 1.8 µM). hit rate 0.95% among 340,000. AID 720553;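 active means maximum activity change below -70%; inconclusive means maximum activity change from -70% to -50%; inactive means maximum activity change above -50%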;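 further: thallium influx rate constant from kinetic fluorescence after stimulation buffer; on the % scale 0 is the no-effect control and ±100 the full control effect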
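Virally transduced U2OS (3.1 isoform, 4 h infection in dark at RT) → overnight 37 C → FluxOr + Red40 in HBSS/HEPES, 45 min → stimulation buffer, 2 min kinetic read → rate constant vs DMSO controls.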
TRPML1 ag = agonists of human TRPML1 channel. TRPML1-expressing cells, Ca2+ dye fluorescence, FDSS. activation, % (concentration not given with the values). hit rate 0.12% among 410,000; in the data active means activation above about 50%; inconclusive means mostly about 30% to 49%; further: 0% is about no effect
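Tet-induced TRPML1-DL cells, 1,500 per well, cultured overnight, were loaded with a no-wash Ca2+ dye for 45–90 min. Calcium fluorescence was recorded on the FDSS for 110 s after compound addition, before the EC80 agonist (4 uM 54-4) was added.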
* = called active by the depositor; ? = inconclusive; / = not tested or not shown.

SMILES	KCNH2 WT inh	TRPML1 inh	TRPV1 PAM	TRPV1 agonist	KCNH2 3.1 inh	TRPML1 ag
Cc1cc(C)c2c(n1)NCCC2	/	/	/	/	/	0
Cc1[nH]c2ccccc2c1C(=O)COC(=O)c1ccccc1SCC(=O)N1CCCC1	/	/	/	/	/	0
Cn1c(=O)oc2cc(S(=O)(=O)NC(Cc3ccccc3)C(=O)Nc3ccc(F)c(Cl)c3)ccc21 (configuration not stated)	/	2	/	/	/	2
O=C(Nc1cccnc1)c1ccc(-c2ccccc2)cc1	/	5	-2	87*	-6	0
COc1cc(-n2cnnn2)ccc1S(=O)(=O)N1CCOCC1	-106*	76	-13	4	-144*	0
Cc1nc(Nc2cccc(Cl)c2)c2oc3ccccc3c2n1	-5	5	14	86*	-1	1
CCOC(=O)C1(CCCc2ccccc2)CCN(Cc2cn(CC)nc2C)CC1	-17	13	-14	28	-93*	1
C(=C\c1ccccn1)/c1ccccc1	/	/	/	/	/	0
CCN1/C(=C2\C(=O)N(c3ccccc3)N=C2C)C=Cc2cc(C)ccc21	0	9	-7	2	-102*	0
CCCCCCCCCC[n+]1ccc(/C=C/c2c[nH]c3ccccc23)cc1	/	/	/	/	/	68*
O=c1oc2ccccc2cc1-c1nc2c(s1)CCc1ccccc1-2	-4	-20	-1	1	-28	7
COc1ccc(/C=C/C(=O)NC(=S)Nc2ccc(N3CCN(C(C)=O)CC3)cc2)cc1	-174*	-6	-7	1	10	2
c1ccc2c(C3=NNC(=NC4CCCCC4)SC3)c[nH]c2c1	4	7	-12	-2	-86*	0
Cc1cccc(NC(=O)CSc2nc3ccccc3c3nc(CCn4cncc4C)nn23)c1	/	-5	/	/	/	1
Cc1cccc(Cn2c(SCCN3CCCCC3)nc3c2c(=O)[nH]c(=O)n3C)c1	-34	10	-12	18	-81*	0
Nc1nc(CN2CCC(Cc3ccccc3)CC2)nc(Nc2ccccc2)n1	-90*	27	4	2	-87*	0
O=C(CN1CCCC1)Nc1ccc(F)cc1	-3	0	-2	2	4	0
COc1ccccc1N1CCN(C(CNC(=O)C(=O)NCCc2ccccc2)c2cccnc2)CC1 (configuration not stated)	/	-1	/	/	/	1
N=c1c2c(-c3ccccc3)c(-c3ccccc3)n(Cc3ccco3)c2ncn1CCCn1ccnc1	-17	-25	-8	12	-71*	0
COc1cccc(CNc2ncnc3c2nnn3C)c1	/	19	/	/	/	3
c1ccc(Oc2nc(N3CCOCC3)nc(N3CCOCC3)n2)cc1	6	2	-4	7	-5	3
Cc1cc(Br)ccc1OCCCCN1CCCCC1	-30	16	-9	1	-89*	2
CC(C)(C)c1ccc(C(=O)NCCCN2CCN(CCCNC(=O)c3ccc(C(C)(C)C)cc3)CC2)cc1	-6	4	25	6	-114*	0
CCCC(c1nnnn1Cc1cccs1)N1CCN(c2nc3ccccc3s2)CC1 (configuration not stated)	-2	-18	?	-2	?	61*
Cc1cccc(N2CCN(C(=O)NC3CCCCC3)CC2C)c1 (configuration not stated)	-3	-3	-7	93*	-24	0
SMILES	KCNH2 WT inh	TRPML1 inh	TRPV1 PAM	TRPV1 agonist	KCNH2 3.1 inh	TRPML1 ag
COc1ccc(C(CC(=O)Nc2ccc(OC)c(OC)c2)N2Cc3ccccc3C2=O)cc1 (configuration not stated)	/	3	/	/	/	-1
Brc1ccc2c(c1)OCCOCCOc1cc(Br)ccc1OCCOCCOCCO2	-88*	19	12	2	-96*	0
CCC(CC)c1nnc(NC(=O)c2nc3nc(C)cc(C)n3n2)s1	4	-12	10	0	-110*	0
COC(C[C@@H](O)C[C@@H](O)[C@@H](C)OCc1ccccc1)OC	5	-14	/	/	-222*	-1
COc1ccc(C(=O)Nc2ccc3ccccc3c2)cc1	-17	37	-8	96*	6	1
Cc1cccc2sc(N(CCN(C)C)C(=O)c3ccc4c(c3)OCCO4)nc12	/	7	/	/	/	1
COc1ccc2cc(Br)ccc2c1CC(=O)NC1CC(C)(C)NC(C)(C)C1	-123*	-1	11	-8	-3	0
Cc1ccc(S(=O)(=O)N(CC(O)CN2CCCCC2)c2ccccc2)cc1 (configuration not stated)	24	0	/	/	-32	-1
CCn1c(SCC(=O)Nc2ccccc2C(=O)OC)nnc1-c1cccc(C)c1	0	-1	16	-5	-171*	1
O=C(c1ccoc1)N1CCCC(CO)(CCCc2ccccc2)C1 (configuration not stated)	-16	-11	7	1	-155*	0
Cc1ccc2c(c1)/C(=N/N1C(=O)c3ccccc3C1=O)C(=O)N2	-3	-2	-25	0	-155*	2
COc1cc2c(c(OC)c1)C(c1cccc(F)c1F)CC(=O)N2 (configuration not stated)	/	-13	/	/	/	57*
O=C(C[N+]12CCCc3cccc(c31)CCC2)c1ccc(Cl)c2ccccc12	/	/	/	/	/	0
CC(C)(C)N1C(=O)[C@H]2[C@@H](c3ccc(Br)cc3)N3C(=O)N(c4cccc(F)c4)C(=O)[C@@]3(Cc3ccccc3)[C@H]2C1=O	-1	15	-11	1	0	1
COc1cnn(-c2cccc(Cl)c2)c(=O)c1Cl	0	11	/	/	-100*	1
CC(CNC(=O)C1CCN(Cc2cc3ccccc3n2Cc2ccccc2)CC1)c1ccccc1 (configuration not stated)	/	-16	/	/	/	1
CC(=O)c1ccc(Nc2c3c(nc4ccccc24)CCCC3)cc1	-77*	9	-13	26	-10	2
CSc1ccc(CN2CCCC(CNC(=O)c3ccc(F)cc3)C2)cc1 (configuration not stated)	0	-1	4	2	-78*	0
C=C1C=C(C)n2ncc(C(=O)NCCCCCC)c2N1	/	/	/	/	/	-1
CC(=O)N1c2ccc(S(=O)(=O)NCc3ccc(Cl)cc3)cc2CC1C (configuration not stated)	/	6	/	/	/	2
CC1CCN(S(=O)(=O)c2ccc3c(c2)CCN3C(=O)Nc2ccccc2Br)CC1	/	-2	/	/	/	1
N#Cc1nc(-c2ccc(OCc3ccccc3Cl)cc2)oc1N1CCCCCC1	/	/	/	/	/	-1
